The results in this text go back to PubChem BioAssay (Tox21).

Structures are written as SMILES. Values without a mark were called inactive. Results filed as inconclusive are left out. Active and inactive are the calls of the source. Unless noted, calls come from the whole dose curve; as a rule, active = well fitted curve in the direction sought with a large enough effect in the repeat runs; inconclusive = weak or mixed curves; inactive = no such curve, though single readings can be large; an effect the other way counts as inactive or inconclusive.

The nature of test [1]: qHTS assay for small molecule agonists of the p53 signaling pathway (AID 651631; calls by dose curve; note: nearly all actives have a fitted effect of over 15% in size). The method in brief:
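Readout was fluorescence from the LiveBLAzer FRET substrate, applied for 2 h at room temperature after 16 h compound exposure at 37 °C. Cells were the p53RE-bla HCT-116 line, with beta-lactamase driven by p53 response elements.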
In general terms: qHTS replaces the single test concentration by a dilution series.

The nature of test [2]: qHTS assay for small molecules that induce genotoxicity in human embryonic kidney cells expressing luciferase-tagged ATAD5 (AID 651632). Note: nearly all actives have a fitted effect of over 15% in size. The method in brief:
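HEK293T cells carrying a luciferase reporter tagged to ATAD5 were exposed to compound or DMSO vehicle for 16 hr at 37C, 5% CO2. Amplite was added, and after 30 min at room temperature luciferase activity was read as a marker of ATAD5 induction.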

Test [3] is described as follows: qHTS assay for small molecule agonists of the p53 signaling pathway - cell viability (AID 651633; calls by dose curve; note: series mostly up to about 83 µM; nearly all actives have a fitted effect of over 30% in size). Summed up:
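p53RE-bla cells were treated with compound for 16 hours at 37 C. Cytotoxicity was then measured as CellTiter-Glo luminescence after 30 min at room temperature.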

Test [4] can be described thus: qHTS assay for small molecules that induce genotoxicity in human embryonic kidney cells expressing luciferase-tagged ATAD5 - cell viability (AID 651634; calls by dose curve; note: nearly all actives have a fitted effect of over 25% in size). The method in brief: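 HEK293T cells expressing luciferase-tagged ATAD5 were exposed to compound or DMSO for 15.5 hr at 37C, 5% CO2. Viability was then read as live-cell protease activity by CellTiter-Fluor fluorescence after 30 min at 37C.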

Test [5] can be described thus: qHTS assay for small molecule disruptors of the mitochondrial membrane potential (AID 720635). Note: potency is the fitted concentration of half-maximal effect. Summed up: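 HepG2 cells exposed to compound 1 hr at 37C, then Mito-MPS dye 30 min. Ratio read of aggregate (540/590 nm) versus monomer (490/535 nm) fluorescence.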
Test [6] in a line: qHTS assay to test for compound auto fluorescence at 590 nm (red) in HepG2 cells (AID 720674). The method in brief:
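Fluorescence at 590 nm emission following 540 nm excitation was recorded from HepG2 wells one hour after compound transfer, with DMSO-only wells as vehicle and Rose Bengal sodium equivalency as the scale.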

Test [7] can be described thus: qHTS assay to test for compound auto fluorescence at 535 nm (green) in HepG2 cells (AID 720675).
Test [8] can be described thus: qHTS assay to test for compound auto fluorescence at 460 nm (blue) in HEK293 cells (AID 720678). Summed up:
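After cell attachment (4-5 hr, 37C), compounds were pinned onto HEK293 monolayers in 10% dialyzed FBS medium. The blue channel (405/460 nm) was read following overnight culture. Equivalency was calculated against triamterene.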

Test [9] is described as follows: qHTS assay to test for compound auto fluorescence at 590 nm (red) in HEK293 cells (AID 720679). Summed up:
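Plates of HEK293 cells (10% dialyzed FBS) are treated with 23 nL compound or DMSO vehicle after a 4-5 hr attachment period, incubated overnight at 37C, and read for red fluorescence at 540/590nm.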

A short description of test [10]: qHTS assay for small molecule disruptors of the mitochondrial membrane potential - cell viability (AID 720634; calls by dose curve;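 note: human HepG2 liver cancer cells; series mostly up to about 83 µM; nearly all actives have a fitted effect of over 20% in size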). The method in brief: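 HepG2 cells seeded overnight at 37 C, then exposed to compound or DMSO for 1 hr at 37 C, 5% CO2. m-MPI dye added, then CellTiter-Glo for 30 min at room temperature; viability read as ATP luminescence.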
% is set by controls: 0 for no effect and ±100 for the full control effect.

Consider `O=C(c1ccc2c(c1)C(=O)OC2=O)c1ccc2c(c1)C(=O)OC2=O`, for which the call in test [1], in test [2], in [3], in test [6], in test [7] and in test [8] was inactive. The outcome in test [9] was inactive. In addition, the Potency result in test [4] and in [5] was “inactive” throughout.

On to `C[C@H](CCC(=O)NCC(=O)O)[C@H]1CC[C@H]2[C@@H]3[C@H](O)C[C@@H]4C[C@H](O)CC[C@]4(C)[C@H]3C[C@H](O)[C@]12C`, for which the outcome in test [1], in [2], in test [3], in [10], in [6] and in [7] was inactive. Further, the result in [8] and in test [9] was inactive. Also, in test [4], the Potency entry is “inactive”.

On to `CCCCOC(=O)C(C)OC(=O)CCC` (stereo not given), for which the outcome in [1], in [2], in test [3], in [6], in [7] and in [8] was inactive. Further, in test [9], the call was inactive. Moreover, in test [4], the Potency entry is “inactive”.

As for `CCC(=O)c1ccc(O)cc1`, the molecule was called inactive in [1], in [2], in test [3], in [10], in test [6] and in test [7]. Also, the result in test [8] and in test [9] was inactive. Besides, the Potency entry in test [4] is “inactive”.

On to `C=CCOc1cc(Cl)ccc1C(=O)NCCN(CC)CC`, for which the molecule was classed as inactive in test [1], in test [2], in test [3], in test [10], in test [7] and in test [8]. In addition, the result in test [9] was inactive. Moreover, in test [4], the Potency entry is “inactive”.

In the case of `Oc1ccccc1Cc1ccccc1O`, the molecule was called inactive in test [1], in [2], in test [3], in [7], in test [8] and in test [9]. The Potency entry in test [4] is “inactive”. In [5], the Potency is 7.7 µM (active).

On to `CCN(CCO)c1cccc(C)c1`, for which the call in [1], in [2], in [3], in test [7], in test [8] and in [9] was inactive. Besides, the Potency result in [4] and in [5] was “inactive” in each case.

In the case of `O=C(Nc1cccc(C2=NCCN2)c1)Nc1cccc(C2=NCCN2)c1`, the outcome in test [1], in [2], in [3], in test [10], in test [6] and in [7] was inactive. Moreover, the call in test [8] and in [9] was inactive. Moreover, in test [4], the Potency entry is “inactive”.

For `CCCCCCCCCCCCC`, the molecule was classed as inactive in [1], in test [2], in test [3], in test [10], in test [7] and in test [8]. In addition, the call in test [9] was inactive. Besides, the Potency result in test [4] is “inactive”.

As to `CC(C)(c1ccc(Oc2ccc3c(c2)C(=O)OC3=O)cc1)c1ccc(Oc2ccc3c(c2)C(=O)OC3=O)cc1`, the molecule was classed as inactive in [1], in test [2], in test [3], in [10], in test [7] and in [8]. In test [9], the molecule was classed as inactive. The Potency entry in [4] was “inactive”.

Regarding `C1CCN2C[C@@H]3C[C@@H](CN4CCCC[C@@H]34)[C@H]2C1`, the molecule was classed as inactive in [1], in test [2], in [3] and in test [10]. For the same molecule, in [4], the Potency entry is “inactive”. Besides, the fluorescence, relative to Rose Bengal in test [6] is 0.0708% [at 18.6 µM]. For the same molecule, in test [7], the fluorescence, % of fluorescein control is -0.0003% [at 18.6 µM]. In test [8], the fluorescence, % of triamterene was 0.214% [at 18.6 µM]. Besides, the fluorescence, % of fluorescent control in [9] is -0.036% [at 18.6 µM].

Regarding `CCCCCC(=O)OCC`, the outcome in test [1], in test [2], in [3], in test [10], in test [6] and in test [7] was inactive. Further, the result in [8] and in [9] was inactive. Moreover, the Potency entry in [4] is “inactive”.

On to `CCN1CN(CC)CN(CC)C1`, for which the molecule was called inactive in [1], in test [2], in [3], in [6], in [7] and in test [8]. The molecule was classed as inactive in test [9]. The Potency entry in [4] and in test [5] was “inactive” throughout.

Regarding `O=C(O)/C=C/c1ccccc1`, the outcome in test [1], in test [2], in [3], in [6], in [7] and in [8] was inactive. The molecule was called inactive in [9]. Besides, the Potency result in test [4] and in [5] was “inactive” in each case.

In the case of `OC(CCN1CCCCC1)(c1ccccc1)c1ccccc1`, the molecule was called inactive in [1], in test [2], in test [3], in test [10], in test [6] and in test [7]. Besides, the molecule was classed as inactive in test [8] and in test [9]. The Potency entry in test [4] was “inactive”.

As for `O=C(O)Cc1cccc(-c2cc(CCCCCCc3ccc(O[C@H]4O[C@H](CO)[C@@H](O)[C@H](O)[C@@H]4O)c(-c4cccc(CC(=O)O)c4)c3)ccc2O[C@H]2O[C@H](CO)[C@@H](O)[C@H](O)[C@@H]2O)c1`, the result in [1], in test [2], in [3], in test [10], in test [6] and in test [7] was inactive. The call in test [8] and in test [9] was inactive. The Potency entry in test [4] was “inactive”.

In the case of `CO[Si](CCCCl)(OC)OC`, the molecule was classed as inactive in test [1], in test [2], in test [3], in test [6], in test [7] and in test [8]. The result in [9] was inactive. Moreover, the Potency result in test [4] is “inactive”.

As to `COCC(=O)Nc1c(I)c(C(=O)NCC(O)CO)c(I)c(C(=O)N(C)CC(O)CO)c1I` (stereo not given), the call in test [1], in test [2], in [3] and in test [10] was inactive. Besides, in test [4], the Potency result was “inactive”. For the same molecule, in test [6], the fluorescence, relative to Rose Bengal is -0.339% [at 18.6 µM]. Also, the fluorescence, % of fluorescein control in [7] is 0.0261% [at 18.6 µM]. In addition, the fluorescence, % of triamterene in test [8] is -0.157% [at 18.6 µM]. Besides, in test [9], the fluorescence, % of fluorescent control is 0.231% [at 18.6 µM].

As to `NS(=O)(=O)c1cc2c(cc1Cl)NC(CC1CCCC1)NS2(=O)=O` (stereo not given), the outcome in test [1], in test [2] and in test [3] was inactive. The Potency entry in test [4] and in test [5] was “inactive” each time. In addition, the fluorescence, relative to Rose Bengal in [6] was -0.14% [at 18.6 µM]. In addition, the fluorescence, % of fluorescein control in test [7] is -0.0768% [at 18.6 µM]. Further, the fluorescence, % of triamterene in [8] is -0.024% [at 18.6 µM]. The fluorescence, % of fluorescent control in test [9] is -0.246% [at 18.6 µM].

With `CC1CCC(C(C)(C)S)C(=O)C1` (stereo not given), the molecule was classed as inactive in test [1], in test [2], in [3], in [10], in [6] and in test [7]. For the same molecule, the molecule was called inactive in test [8] and in [9]. Further, in test [4], the Potency entry is “inactive”.

As to `F[Si-2](F)(F)(F)(F)F`, the result in test [1], in test [2], in test [3], in [6], in [7] and in test [8] was inactive. For the same molecule, the outcome in test [9] was inactive. For the same molecule, the Potency entry in test [4] is “inactive”.

Consider `C/C=C(\C)C(=O)OCC/C=C\CC`, for which the call in test [1], in test [2], in test [3], in [10], in test [6] and in [7] was inactive. For the same molecule, the call in test [8] and in [9] was inactive. Moreover, the Potency entry in [4] was “inactive”.

With `CCCCCCCCCOCC1CO1` (stereo not given), the molecule was called inactive in test [1], in test [2], in test [3], in test [6], in [7] and in test [8]. Also, the molecule was classed as inactive in test [9]. Moreover, the Potency entry in [4] and in [5] was “inactive” throughout.

Regarding `CC(C)C(=O)c1ccccc1`, the molecule was classed as inactive in test [1], in test [2], in test [3], in [6], in test [7] and in test [8]. In test [9], the call was inactive. In addition, in [4], the Potency entry is “inactive”.

Regarding `CCOC(=O)CC#N`, the result in test [1], in test [2], in test [3], in [10], in test [6] and in test [7] was inactive. For the same molecule, the result in test [8] and in test [9] was inactive.
